HepG2 viability: HepG2 cytotoxicity, counter-screen for TGF-b inhibitors; HepG2 CAGA-GFP viability, ATP luminescence, 18 h; Potency, µM (highest dose often 46.1 µM), usual class: cytotoxic; actives 0.76% (n = 410,000)
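HepG2 CAGA-GFP cells (1000/well, DMEM with 1% FBS) received compound, then TGF-beta at 500 pg/mL final, and were incubated 18 hours at 37 degrees C. Viability was read by CellTiter-Glo luminescence. Media-only wells were set as complete cell-killing and DMSO as no toxicity.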
S2 tox: viability counter-screen for ATXN expression inhibitors; S2 cells (HEK-293 line with an ATXN2-luciferase reporter) viability, CellTiter-Fluor protease fluorescence, 24 h; Potency, µM (highest dose often 56.7 µM), hits mostly cytotoxic; actives 0.49% (n = 400,000); AID 651635; also: nearly all actives have a fitted effect of over 40% in size
HT1080 IDH1KD tx: toxicity to HT-1080 IDH1 knockdown cells (counter line); AID 686971; HT-1080 IDH1 knockdown viability, ATP luminescence, 48 h; actives 2% (n = 360,000); Potency, µM (titrated, usually from 46.1 µM), actives largely listed as cytotoxic
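IDH1KD HT-1080 cells, 750/well, RPMI + 5% FBS; compound pinned after 2 h settling; 48 h, 37 °C; CellTiter-Glo luminescence; % activity normalised to DMSO and no-cell wells; curves fitted, classed by r2 and efficacy.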
TGFb SMAD3 inh: inhibitors of TGF-b signaling | AID 588855 | HepG2 CAGA-GFP TGF-b/SMAD3 reporter, GFP fluorescence, 18 h; TGF-beta stimulated, 500 pg/mL final | Potency, µM (doses to about 46.1 µM), hits mostly inhibitors | actives 1.2% (n = 410,000); also: nearly all actives have a fitted effect of over 65% in size
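TGF-beta reporter screen: HEPG2 CAGA-GFP, 1% FBS, 500 pg/mL TGF-beta final, 18 h; per-cell GFP summed per well; curves fitted and categorized by class.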
ATXN2 expr inh: ATXN2 expression inhibition. HEK-293 ATXN2-luciferase reporter, luminescence, 24 h. Potency, µM (top dose mostly 57 µM), actives largely listed as inhibitors. actives 0.72% (n = 360,000). AID 1745845; also: nearly all actives have a fitted effect of over 55% in size
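ATXN2-luciferase reporter cells (luciferase flanked by upstream and downstream ATXN2 gene portions) were treated 24 h at 37 °C with compounds at up to 57 uM. SteadyGlo luminescence gave expression; GF-AFC fluorescence gave viability.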
HT1080-NT tox: kills 2HG-producing HT-1080-NT fibrosarcoma cells; HT-1080-NT fibrosarcoma viability, CellTiter-Glo ATP luminescence, 48 h; Potency, µM (top dose mostly 46.1 µM), most hits filed as cytotoxic; actives 1.6% (n = 360,000);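 also: NT is the 2HG producing partner of a matched IDH1 knockdown line; nearly all actives have a fitted effect of over 55% in size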
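Read-out is CellTiter-Glo luminescence after 10 minutes at room temperature, following 48 hours' compound treatment of HT-1080-NT cells (750 cells/well, RPMI, 5% FBS, 37 degrees C).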
Of the large screens only hits and unclear results are named; the others gave an inactive call. The list is not random: actives were taken first. Their share in the collection is about 3.8%. Calls follow the shape of the dose curve; as a rule, active = well fitted curve in the direction sought with a large enough effect; inconclusive = small, poorly fitted or top-dose-only effect, or another doubt; inactive = no such curve, though single readings can be large; an effect the other way counts as inactive or inconclusive.

CCN(CC)S(=O)(=O)c1ccc(S(=O)(=O)Nc2c(C)nn(C)c2C)cc1	HT1080 IDH1KD tx inconclusive, HT1080-NT tox 16.4µM
C/C(=N\Nc1nc(-c2ccccc2O)nc2ccccc12)c1ccccc1	none
CC(C)N1CCN(C(=O)c2ccc([N+](=O)[O-])cc2)CC1	HepG2 viability 11µM (no result: ATXN2 expr inh)
CN(C)CCNC(=O)/C(=C/c1ccc(-c2ccc(Cl)cc2)o1)NC(=O)c1ccccc1	HepG2 viability 16µM, TGFb SMAD3 inh inconclusive
O=c1[nH]c2ccccc2c(O)c1-[n+]1ccccc1	none
Brc1ccc(-c2cc3c(N4CCN(c5ccccc5)CC4)nccn3n2)cc1	none (no result: HT1080 IDH1KD tx, HT1080-NT tox)
COc1ccccc1-c1noc(-c2ccc(N3CCOCC3)c([N+](=O)[O-])c2)n1	none (no result: HT1080 IDH1KD tx, HT1080-NT tox)
COc1ccc(CN(C)C(=O)c2cccc(NC(=O)CC3SC(N4CCCCC4)=NC3=O)c2)c(OC)c1 (configuration not stated)	S2 tox inconclusive, ATXN2 expr inh 20µM, HT1080-NT tox inconclusive
O=C(CBr)c1ccc(Oc2ccc(C(=O)C[n+]3cccc(Br)c3)cc2)cc1	none (no result: S2 tox, HT1080 IDH1KD tx, ATXN2 expr inh, HT1080-NT tox)
O=C(CC1SC(=O)N(c2ccccc2)C1=O)Nc1ccc(Br)cc1 (configuration not stated)	S2 tox inconclusive
CC(=O)Nc1sc2c(c1-c1nc3ccccc3s1)CCN(C(C)C)C2	S2 tox inconclusive, HT1080 IDH1KD tx 11.6µM, TGFb SMAD3 inh inconclusive, ATXN2 expr inh 5.32µM, HT1080-NT tox 11.6µM
CC(O)(c1ccccc1)c1nc(/C=C/c2ccccc2)cs1 (configuration not stated)	S2 tox inconclusive, HT1080 IDH1KD tx inconclusive, HT1080-NT tox inconclusive
COc1cc(-c2onc3ccc(Br)cc23)cc(OC)c1OC	S2 tox inconclusive, HT1080 IDH1KD tx 1.84µM, HT1080-NT tox 1.84µM
Cc1cc(NC(=O)CS(=O)c2cn(Cc3cccc(Cl)c3)c3ccccc23)no1 (configuration not stated)	S2 tox inconclusive, HT1080 IDH1KD tx inconclusive, TGFb SMAD3 inh 13µM, ATXN2 expr inh inconclusive
CCCCCCC(O)(c1ccccc1)C(CN1CCOCC1)c1ccccc1 (configuration not stated)	TGFb SMAD3 inh 16µM
COC(=O)c1cc(Cl)c(NC(=O)c2ccc(C(C)(C)C)cc2)cc1OC	HT1080 IDH1KD tx 11µM, HT1080-NT tox inconclusive
O=C(CSc1nc(=O)n(Cc2ccco2)c2c1CCC2)Nc1cccc(F)c1	TGFb SMAD3 inh 7.9µM, ATXN2 expr inh inconclusive (no result: HT1080 IDH1KD tx, HT1080-NT tox)
O=Cc1c(Cl)nc2ccccn2c1=O	HepG2 viability 0.562µM, HT1080 IDH1KD tx inconclusive, TGFb SMAD3 inh inconclusive, HT1080-NT tox inconclusive
Cc1cc(=O)oc2c(C)c(OC(C)C(=O)NCC(O)c3ccccc3)ccc12 (configuration not stated)	none
O=C(Nc1ccc(Oc2ccccc2)cc1)c1ccc2sc([C@H]3C[C@H](O)[C@@H](CO)O3)nc2c1	S2 tox inconclusive, HT1080 IDH1KD tx 2.6µM, ATXN2 expr inh inconclusive, HT1080-NT tox 7.3µM
COc1ccc(Cc2c(-c3cccc(Cl)c3)nc3ccc(Br)cn23)c(C)c1	S2 tox inconclusive, TGFb SMAD3 inh inconclusive
Cc1ccc(S(=O)(=O)NC(=NCC(=O)O)c2ccccc2)cc1	HepG2 viability 3.2µM
O=C(NCCCN1CCOCC1)c1ccc(-n2nc(C(F)(F)F)cc2-c2cccs2)cc1	HT1080 IDH1KD tx 23µM, ATXN2 expr inh inconclusive, HT1080-NT tox inconclusive
Cc1cc(N(C)C)cc(C)c1/C=C/c1ccnc2ccccc12	TGFb SMAD3 inh inconclusive (no result: S2 tox, HT1080 IDH1KD tx, ATXN2 expr inh, HT1080-NT tox)
COCCCNC(=O)c1ccc(Cn2c(=O)c3ccccc3n(Cc3cc(C)ccc3C)c2=O)cc1	none
CC(C)N1CCc2c(sc(NC(=O)c3ccc4ccccc4c3)c2C(N)=O)C1	HepG2 viability 11.2µM, HT1080 IDH1KD tx inconclusive, HT1080-NT tox inconclusive
O=c1ccn(Cc2ccccc2)c2ccccc12	TGFb SMAD3 inh inconclusive
C/C(=N/Nc1nc(-c2ccccc2F)nc2ccccc12)c1ccccc1O	TGFb SMAD3 inh 13µM, HT1080-NT tox inconclusive (no result: ATXN2 expr inh)
Cc1ccc(NC(=O)c2cc(Cl)nc3ccccc23)cc1	none (no result: S2 tox, ATXN2 expr inh)
